Records with an inconclusive call do not appear. The source made the active and inactive calls. Calls follow the shape of the dose curve; as a rule, active = well fitted inhibition curve with a large enough effect; inconclusive = small, poorly fitted or top-dose-only effect; inactive = flat fitted curve, though single readings scatter.
These molecules were tested on CRL-7250 (assay: Cytotoxic Profiling of Annotated Libraries Using Quantitative High-Throughput Screening (AID 1296008; also: nearly all actives have a fitted effect of over 60% in size)). Settings: Five cell lines viability, CellTiter-Glo ATP luminescence, 48-72 h; max response: active compounds read low.
Summary of the method: (§1)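 Compounds were pin-transferred onto cells and incubated 48 or 72 hr at 37 degree Celsius, 95% humidity. CellTiter-Glo was added, plates sat 10 min at room temperature, then ATP-coupled luminescence was imaged as the viability read-out.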
% is scaled to controls: 0 for no effect and ±100 for the full control effect; potency is read from the fitted curve at half-maximal effect.

SMILES | outcome | max response
COc1cc(C(C)=O)c(OC)c2c1OC(C)(C)C=C2 | inactive | 
O=C(Nc1ccccc1C(=O)NC1CCCCNC1=O)c1cc2ccccc2s1 (centres undefined) | inactive | 
CCC[C@@]1(CCc2ccccc2)CC(O)=C([C@H](CC)c2cccc(NS(=O)(=O)c3ccc(C(F)(F)F)cn3)c2)C(=O)O1 | inactive | 
CC(C)(Cc1ccccc1)NCC(O)c1ccc(O)c(NS(C)(=O)=O)c1 (centres undefined) |  | 0.0508% (inactive)

What follows are molecules tested on HaCat in the same assay as above. Settings: Five cell lines viability, CellTiter-Glo ATP luminescence, 48-72 h; max response: active compounds read low.
Summary of the method: as §1

SMILES | max response | Potency
Cc1ccc(C)c(NC(=O)[C@@H]2CCCN2S(=O)(=O)c2cccc3cccnc23)c1 | -26.4% (inactive) | 
C[C@@H]1CC[C@@]23CC[C@]4(C)[C@@](C=CC5[C@@]6(C)CC[C@H](O)C(C)(C)C6CC[C@]54C)(OC2=O)C3[C@H]1C (some centres undefined) | -10.7% (inactive) | 
O=C(NCC(=O)N1CCCC1)Nc1ccc2cnccc2c1 | -20.6% (inactive) | 
NS(=O)(=O)c1ccc(N2N=C(c3ccccc3)CC2c2ccccc2)cc1 (centres undefined) | 4.65% (inactive) | 
COCCNCc1ccc(-c2cc3nccc(Oc4ccc(NC(=O)C5(C(=O)Nc6ccc(F)cc6)CC5)cc4F)c3s2)nc1 |  | 23.1 µM (active)
CC1(C)CCC2(C(=O)OC3OC(COC4OC(CO)C(O)C(O)C4O)C(O)C(O)C3O)CCC3(C)C(=CCC4C5(C)CCC(OC6OCC(O)C(O)C6O)C(C)(C)C5CCC43C)C2C1O (centres undefined) | -3.21% (inactive) | 
CC1=C(C(=O)OC2CCCCC2)C(c2ccc([N+](=O)[O-])cc2)C2=C(CC(C)(C)CC2=O)N1 (centres undefined) | -9.38% (inactive) | 
O=C(NCCO)c1cccc(-c2cc(Nc3ccc(OC(F)(F)F)cc3)ncn2)c1 | -14.2% (inactive) | 
CCC(C)C(=O)OC12C(OC(C)=O)C(C)C3(O)C(C=C(CO)CC4(O)C(=O)C(C)=CC43)C1C2(C)C (centres undefined) | -11.4% (inactive) | 
C=C1CCN([C@H](C)[C@](O)(Cn2cncn2)c2ccc(F)cc2F)CC1 | -11.9% (inactive) | 
O=C(NCc1ccccc1-c1ccccc1C(=O)NCCc1ccccn1)OCc1ccccc1 | -7.21% (inactive) | 
CC(=O)O[C@@H]1[C@@H](O)[C@H](O[C@@H]2[C@@H](O)[C@@H](O)[C@H](O[C@H]3[C@H](O[C@H]4[C@H](O[C@H]5CC[C@@]6(C)C(CC[C@]7(C)C6CC=C6[C@@H]8CC(C)(C)CC[C@]8(C(=O)O)CC[C@]67C)[C@]5(C)CO)O[C@H](CO)[C@@H](O)[C@@H]4O)OC[C@@H](O)[C@@H]3O)O[C@H]2C)OC[C@H]1O (some centres undefined) | 3.54% (inactive) | 
C/C(=C\CO[C@@H]1O[C@H](CO[C@H]2OC[C@](O)(CO)[C@H]2O)[C@@H](O)[C@H](O)[C@H]1O)C(C)(C)O | -2.99% (inactive) | 
CC1(C)CC[C@]23CO[C@@]4(CCC5[C@@]6(C)CC[C@H](O[C@@H]7OC[C@H](O[C@@H]8O[C@H](CO)[C@@H](O)[C@H](O)[C@H]8O[C@@H]8OC[C@@H](O)[C@H](O)[C@H]8O)[C@H](O)[C@H]7O)[C@@](C)(CO)C6CC[C@@]5(C)[C@]4(C)CC2=O)[C@@H]3C1 (some centres undefined) | 2.87% (inactive) | 
C[C@@]12C(=O)N(c3ccc(C(=O)Nc4cccc5cccnc45)cc3)C(=O)[C@@H]1[C@@H]1C=C[C@H]2C1 | -0.616% (inactive) | 
COc1ccc(Sc2ccc(NC(=O)c3ccccc3Cl)cc2C#N)cc1 | -11.3% (inactive) | 
CCn1nc(C2CCN(C(=O)CCO)CC2)nc1-c1cnc(N)c(-c2nnc(C(C)(C)C)o2)n1 |  | 3.66 µM (active)
O=C(/C=C/c1ccccc1O)O[C@@H]1O[C@H](CO)[C@@H](O)[C@H](O)[C@H]1O | -3.03% (inactive) | 
Cn1ncnc1[C@@H]1c2n[nH]c(=O)c3cc(F)cc(c23)N[C@H]1c1ccc(F)cc1 | -18% (inactive) | 
C[C@@H]1CC[C@]2(C(=O)O)CC[C@]3(C)C(=CCC4[C@@]5(C)CC[C@H](O)[C@](C)(C(=O)O)C5CC[C@]43C)C2[C@]1(C)O (some centres undefined) | 4.55% (inactive) | 
Nc1nc2c(nc(Br)n2[C@@H]2O[C@@H]3COP(=O)(O)O[C@H]3[C@H]2O)c(=O)[nH]1 | -8.41% (inactive) | 
CC(C)c1ccc(NC(=O)Cn2cnc3c2c(=O)n(C)c(=O)n3C)cc1 | -14.6% (inactive) | 
CC/C(C)=C/C(=O)OC1C(OC2(C)CCC3C(C4C(C)CCC42)C3(C)C)OC(C)C(O)C1O (centres undefined) | -0.133% (inactive) | 
Cc1ccc(CNc2ncnc3ccc(-c4ccc(CO)o4)cc23)o1 |  | 16.4 µM (active)
CC(=O)O[C@@H]1CC2C(/C=C(\C)C(=O)[C@@]3(O)C[C@@H](C)[C@H](OC(=O)c4ccccc4)C3/C=C/1C)C2(C)C (some centres undefined) | -1.64% (inactive) | 
